Each structure is given as a SMILES string. Values without a mark were called inactive. How the calls were made is not given here.

Pantothenate synthetase (Mycobacterium tuberculosis (strain ATCC 25618 / H37Rv)), sequence (P9WIL5 whole entry, looked up): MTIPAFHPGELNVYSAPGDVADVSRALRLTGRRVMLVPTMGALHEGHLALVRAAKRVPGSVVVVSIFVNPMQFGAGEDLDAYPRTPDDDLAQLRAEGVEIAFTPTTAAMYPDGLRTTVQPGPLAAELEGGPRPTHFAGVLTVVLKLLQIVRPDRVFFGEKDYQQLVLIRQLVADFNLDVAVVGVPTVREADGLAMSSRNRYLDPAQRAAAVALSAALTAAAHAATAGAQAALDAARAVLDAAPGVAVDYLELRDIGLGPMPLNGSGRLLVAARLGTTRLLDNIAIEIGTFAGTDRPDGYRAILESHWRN

This experiment has as its target Pantothenate synthetase (Mycobacterium tuberculosis (strain ATCC 25618 / H37Rv)) (UniProt P9WIL5). Nature of the experiment: Coupled enzyme confirmation of inhibitors against recombinant Mtb PanC (AID 375).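 Further: 0% = full reaction with vehicle and 100% = no enzyme background.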 The conditions noted are these: coupled enzyme assay; at 10 µM, stronger effect = higher value.
The term inhibition denotes the drop in the measured response relative to a control, in per cent. For `COc1ccccc1C(=O)Nc1ccc(S(=O)(=O)N2CCCC2)cc1`, the inhibition was 4%.

`CC(C)C1Cc2c(C#N)c(N)sc(=S)c2CO1` (stereo not given): the inhibition is 2%.

In the case of `C/C=C/COC(=O)c1[nH]c2c(c1C)C(=O)CC(c1ccco1)C2` (stereo not given), the inhibition was 6%.

`O=P(O)(CCc1ccccc1)CN1CCCCC1`: the inhibition was 6%.

`COCCn1c(SCC(=O)Nc2nnc(C)s2)nnc1-c1c[nH]c2ccccc12`: the inhibition is 0%.

Regarding `COc1ccc(S(=O)(=O)C(C#N)c2nc3ccccc3nc2N2CCCC(C)C2)cc1` (stereo not given), the inhibition was 0%.

With `COc1ccc(-c2nnc(SCC(=O)Nc3sc4c(c3C#N)CCC4)n2CC2CCCO2)cc1` (stereo not given), the inhibition is 0%.

For the molecule `CCCSc1nc2c(cnn2-c2ccc(Cl)cc2)c(=O)[nH]1`, the inhibition is 0%.

`CC(C)c1nnc(NC(=O)CCC(=O)NCc2ccc3c(c2)OCO3)s1`: the inhibition was 3%.

Take `COC(=O)C1=CN(C(C)C)C=C(C(=O)OC)C1c1cc2c(cc1Br)OCO2`: the inhibition was 0%.

As for `CC(C)CNC(=O)C1C2C=CC(C2)C1C(=O)O` (stereo not given), the inhibition is 7%.

Turning to `Cc1cccc(CN2CCN(C(c3ccccc3)c3ccc(Cl)cc3)CC2)c1` (stereo not given), the inhibition is 11%.

On to `COC(=O)Cn1c(CN2CCOCC2)nc2c1c(=O)n(C)c(=O)n2C`, for which the inhibition is 0%.

Take `CCCOc1ccc(N2C(=O)CC(NCCCN3CCC(C(N)=O)CC3)C2=O)cc1` (stereo not given): the inhibition is 4%.

For the molecule `O=P(O)(CN1CCCCCC1)CN1CCCCCC1`, the inhibition is 0%.

In the case of `CCOC(=O)c1[nH]c2ccc(OC)cc2c1NC(=O)CCN1CCC(C)CC1`, the inhibition is 0%.

For `O=C1NC(=O)C(CC(=O)N(c2ccccc2)C2(C(=O)NC3CCCC3)CCCCC2)N1` (stereo not given), the inhibition was 2%.

As to `CCOC(=O)C(C(=O)OCC)C(C)C#CCN1CCCCC1` (stereo not given), the inhibition is 4%.

Turning to `O=C(Nc1ccc(N2CCCC2=O)cc1)c1cccc(F)c1`, the inhibition was 4%.

On to `CCn1c(-c2cc(Br)ccc2O)n[nH]c1=S`, for which the inhibition is 0%.

As for `FC(F)Sc1nnc(-c2cccs2)n1-c1ccccc1`, the inhibition was 0%.

For `Cn1nc(C(=O)NC2CCCCCC2)ccc1=O`, the inhibition was 0%.

With `CC1(C)CC(=O)c2cnc(NCc3ccco3)nc2C1`, the inhibition is 0%.

`CN(C)c1ccc(CNC2CC(C)(C)NC(C)(C)C2)cc1`: the inhibition was 0%.

Regarding `COc1ccc(C(O)C(CN2CCOCC2)c2ccccc2)cc1F` (stereo not given), the inhibition is 2%.

With `COc1ccccc1NC(=O)Cn1nnc(-c2ccccc2NC(=O)c2ccco2)n1`, the inhibition was 0%.

As to `Cc1ccc(-c2nc3cc(NC(=O)C(C)C)ccc3o2)cc1C`, the inhibition was 0%.

As to `CN(C)C(=O)CN(c1ccc(F)c(Cl)c1)S(C)(=O)=O`, the inhibition is 5%.

Regarding `COc1ccc(N2CCN(Cc3nc4c(c(=O)[nH]c(=O)n4C)n3CC(C)=O)CC2)cc1`, the inhibition was 0%.

In the case of `Nc1nnc(C(=O)c2ccccc2N)s1`, the inhibition is 0%.

For the molecule `CCN(CC)CCN1C(=O)Cn2c(C)c(C)c3cccc1c32`, the inhibition is 1%.

For the molecule `N#Cc1nc(COc2ccccc2Cl)oc1N1CCCCCC1`, the inhibition was 0%.

As for `CCCOc1cccc(-c2nnc(N)s2)c1`, the inhibition was 0%.

On to `O=c1c2nnn(Cc3ccc(Cl)cc3)c2ncn1Cc1ccc(F)cc1`, for which the inhibition is 0%.

As to `c1cc2c(cc1Cn1cnnn1)OCO2`, the inhibition was 0%.

In the case of `CCOC(=O)C1CCN(S(=O)(=O)c2cccc(-c3csc(C)n3)c2)CC1`, the inhibition was 0%.

Regarding `CCOC(=O)c1cc2c(=O)n3cccc(C)c3nc2n(CCOC)c1=NC(=O)c1ccncc1`, the inhibition is 0%.

Turning to `C=C(C)Cn1c(CCNC(=O)CC)nc2ccccc21`, the inhibition was 0%.

With `O=C(c1cccc(Cl)c1)N1CCN(Cc2ccncc2)CC1`, the inhibition was 0%.

Consider `COC(=O)c1ccc(CNC(=O)COc2ccccc2Br)o1`, for which the inhibition is 5%.

For the origin of these results see PubChem BioAssay.
